This is a sample that favours compounds with a hit; in the whole collection about 4.7% have one here.
ADAM10 inh – inhibits human ADAM10. recombinant ADAM10, EDANS/DABCYL FRET peptide cleavage, 3 h. 370,000 compounds, 0.62% hits. inhibition, % at 7 µM. O14672;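 active = inhibition above a per-campaign cutoff equal to the mean of compounds falling between control-based bounds plus 3 SD, cut at about 20% in these data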;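 also: 0% = DMSO wells while the 100% control is not disclosed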
rCAG RNA binder – r(CAG) repeat RNA binding. 370,000 compounds, 1.3% hits. inhibition, % at 3 µM. AID 651821. TO-PRO-1 dye displacement fluorescence;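 active = inhibition above the plate cutoff, the mean of all test compounds on that plate plus 3 SD, cut at about 35% in these data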;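 also: 0% = DMSO alone and 100% = 100 µM mitoxantrone as full dye displacement; higher means more dye released from RNA so lower well fluorescence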
proKLK7 act – activators of human kallikrein-7 zymogen. P49862. purified proKLK7, EDANS-DABCYL substrate fluorescence; 100% is mature enzyme control, 0% vehicle. activation, % at 7 µM. 370,000 compounds, 0.9% hits;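 active = activation above the mean of all tested compounds plus 3 SD, computed per campaign excluding outliers beyond control limits, cut at about 13% in these data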
Target sequence (P49862 whole entry, looked up): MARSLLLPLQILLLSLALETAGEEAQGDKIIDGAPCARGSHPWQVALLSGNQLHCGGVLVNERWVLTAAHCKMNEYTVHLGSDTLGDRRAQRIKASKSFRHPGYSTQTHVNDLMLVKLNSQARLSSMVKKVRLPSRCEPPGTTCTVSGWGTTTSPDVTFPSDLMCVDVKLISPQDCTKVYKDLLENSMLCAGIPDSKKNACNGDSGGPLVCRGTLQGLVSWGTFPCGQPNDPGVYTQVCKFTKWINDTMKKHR
Pemphigus Ab inh – blocks pemphigus antibody binding to human desmoglein-3. DSG3-coupled beads, scFv-anti-DSG3-GFP binding, flow cytometry; stronger effect = lower value. AID 588358. binding (percent of control), % at 10 µM. 310,000 compounds, 0.48% hits. P32926;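 active = binding more than 3 SD below its plate's average and above zero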
ADAM17 inh – inhibits human ADAM17; P78536; recombinant ADAM17, EDANS/DABCYL FRET peptide cleavage; inhibition, % at 6.95 µM; 370,000 compounds, 0.83% hits; AID 720648;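 active = inhibition above the mean of compounds lying between control limits plus 3 SD, set per campaign, cut at about 8.5% in these data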;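 also: 0% = DMSO-only wells as the low control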
MPTP inh – blocks calcium-induced mitochondrial swelling | AID 602449 | isolated mouse mitochondria, Ca2+ swelling absorbance, 30 min | inhibition, % at 10 µM | 360,000 compounds, 1.4% hits;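 active = inhibition of 50% or more, scaled per plate between neutral and stimulator controls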;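 also: 0% = DMSO wells given calcium and 100% = 1 mM EGTA wells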
proKLK7 act conf – confirmation of human kallikrein-7 zymogen activators | shares compounds with proKLK7 act | activation, % at 7 µM | purified proKLK7, EDANS-DABCYL substrate fluorescence; scaled: vehicle 0, mature enzyme 100 | AID 686949 | 3,200 compounds, 68% hits;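 active = activation, as change over the incubation, above the mean of all tested compounds plus 3 SD, cut at about 13% in these data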
EDANS-DABCYL int – counter-screen for kallikrein-7 activators: EDANS-DABCYL optical interference. activation, % at 7 µM. AID 686952. 3,200 compounds, 80% hits. shares compounds with proKLK7 act. EDANS-DABCYL substrate fluorescence interference, no enzyme, 4 h; solvent 0%, active enzyme control 100%;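 active = activation above the all-compound mean plus 3 SD, ignoring values outside control-based bounds, cut at about 4.8% in these data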;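 also: value is the 4 h activation minus the activation read at time zero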
An asterisk follows results filed as active; i = inactive; ? = inconclusive; / = not tested or not shown.

SMILES	ADAM10 inh	rCAG RNA binder	proKLK7 act	Pemphigus Ab inh	ADAM17 inh	MPTP inh	proKLK7 act conf	EDANS-DABCYL int
COc1ccc(C2C=C(c3ccccc3)Nc3ncnn32)cc1 (centres undefined)	i	4	52*	105	-415	-6	71*	74*
CC(=O)Nc1ccc(S(=O)(=O)NCCc2cn3nc(C)c(C)nc3n2)cc1	i	9	16*	93	-194	-1	62*	55*
O=C(OCCOc1ccc(Br)cc1)c1ccc(Cl)c(S(=O)(=O)N2CCOCC2)c1	0	3	0	97	1	-1	/	/
CCOC(=O)c1ccc(Nc2nc(-c3cccnc3)nc3ccccc23)cc1	-36	4	-9	116	-14	-4	/	/
Nc1ccc(-c2nc3cc(N)ccc3s2)cc1	-290	3	52*	95	-97	0	16*	67*
COc1ccc(-c2ccnc3ncnn23)cc1	i	-2	33*	/	i	-1	27*	35*
COc1cc(Nc2cc(C)n(-c3cc(OC)cc(OC)c3)c(=O)c2)cc(OC)c1	-11	6	0	/	-4	/	/	/
COC(=O)c1c(C#N)c(N)nc2c1CCCC2	i	3	78*	97	i	0	72*	75*
CC1Nc2ccccc2C(=O)N1NS(C)(=O)=O (centres undefined)	i	1	61*	101	-238	-2	26*	22*
Cc1cc(N2CCC(N(C)C3CCCC3)CC2)nc2cc(O)ccc12	i	6	16*	105	-282	0	25*	31*
Cc1c(O)ccc2c3c(c(=O)oc12)CCC(C)C3 (centres undefined)	i	7	39*	95	i	3	63*	84*
CC1=C(C#N)C(c2cccnc2)C2=C(CCCC2=O)N1 (centres undefined)	i	-1	17*	?	-387	-2	51*	64*
O=C(CN1C(=O)c2cccc3cccc1c23)Nc1ccc(S(=O)(=O)N2CCOCC2)cc1	-50	7	-8	103	-20	-1	/	/
OC(c1ccccc1)(c1ccccc1)C1CCN(CCCOc2cccnc2)CC1	1	1	0	/	-2	/	/	/
COc1cc2c(cc1OC)CN(C1CCCN(Cc3cccc(C(C)=O)c3)C1)CC2 (centres undefined)	-115	-4	23*	114	-41	0	10	12*
COc1ccccc1Cc1c(-c2ccc(F)cc2)nc2cc(C)c(Br)c(C)n12	-15	8	0	/	-6	2	/	/
O=[N+]([O-])c1ccc(O)c(/C=N/n2c(-c3ccccc3)n[nH]c2=S)c1	5	1	0	109	1	0	/	/
Cc1ccccc1-c1ccc2c(c1)[C@@H]1C[C@H](N(C)CC3CCCCC3)[C@H]([C@H](C)O)CN1CC2	-77	4	13*	/	-19	/	6	7.1*
O=C(CSc1nnc(-c2ccccn2)n1Cc1ccco1)Nc1ccc(Oc2ccccc2)cc1	9	5	0	/	3	/	/	/
CC(C)c1ccc(-n2nc3ccc(N)cc3n2)cc1	-34	12	-2	103	-11	3	/	/
CC1=C(C(=O)N2CCCCCC2)CC(CC(=O)NCc2cccs2)C(=O)N1Cc1ccccc1 (centres undefined)	-12	1	0	/	1	1	/	/
N#Cc1nc(/C=C/c2ccccc2)oc1NCCCN1CCOCC1	i	-5	32*	/	i	1	75*	71*
O=S1(=O)CCSC[C@@H](CN2CCCC2)N1	-5	2	0	/	4	/	/	/
CC1CN(Cc2c(O)ccc3c(=O)c(-c4ccccc4)coc23)CC(C)O1 (centres undefined)	i	-1	82*	112	-354	0	27*	26*
CC(=O)Oc1ccc2c(C)cc(=O)[nH]c2c1	-434	1	179*	101	-139	0	343*	302*
